# Most compounds without a hit are left out; they make up all but 7.3% or so of the library.
# ELG1 genotoxic: qHTS screen for small molecules that induce genotoxicity in human embryonic kidney (HEK293T) cells expressing luciferase-tagged ELG1; HEK293T ELG1-luciferase reporter, luminescence, 16 h; actives 1.3% (n = 330,000); AID 504466, 2011; Potency, µM (series often up to 46 µM), most hits filed as activators; also: nearly all actives have a fitted effect of over 60% in size
#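 HEK293T cells expressing luciferase-tagged ELG1 were treated with compound or DMSO for 16 hr at 37°C. Luciferase activity was then read after 30 min with ONE-Glo at room temperature; rising signal flags genetic stress.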
# Rab9 promoter act: qHTS Assay for Rab9 Promoter Activators; Huh7 Rab9 promoter-luciferase reporter, luminescence, 24 h; Potency, µM (highest dose often 9.22 µM), hits mostly activators; actives 2.8% (n = 320,000); AID 485297, 2010; also: nearly all actives have a fitted effect of over 60% in size
#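 Steps: seed 1500 Huh7 Rab9-luc cells per well, rest 2 h at 37 °C; add compound in DMSO; incubate 24 h; add luciferase reagent, 10 min ambient; read luminescence.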
# KinaseGlo FLuc: Counterscreen for Luciferase (Kinase-Glo TM) Inhibition; Luciferin 4-monooxygenase (Photuris pensylvanica), Q27757; Kinase-Glo luciferase, ATP luminescence, 8 min; Potency, µM (highest dose often 38.3 µM), actives largely listed as inhibitors; actives 0.28% (n = 200,000); AID 1379, 2008; also: nearly all actives have a fitted effect of over 60% in size
#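 Kinase-Glo luciferase light output from ATP and luciferin was measured with 10 uM ATP, within the enzyme's linear range. Buffer: 50 mM imidazole pH 7.2, 50 mM KCl, 7 mM MgCl2, 0.01% Tween 20, 0.05% BSA; luminescence read after 8 min at ambient temperature.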
# SMN2 splice up: qHTS Assay for Enhancers of SMN2 Splice Variant Expression; HEK293 SMN2-luciferase splicing reporter, luminescence, 30-36 h; Potency, µM (doses to about 46.1 µM), actives largely listed as activators; actives 2.8% (n = 210,000); also: nearly all actives have a fitted effect of over 55% in size
#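 HEK293 cells carry an SMN2 […]–luciferase reporter in which exon 7 inclusion puts luciferase in frame. Cells were plated 10-12 h before compound addition, then incubated 30-36 h at 37C. ONE-Glo luminescence was read; sodium butyrate at 4.5 mM final served as control.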
# NPC1 promoter act: qHTS Assay for NPC1 Promoter Activators. Huh7 NPC1 promoter luciferase reporter, 24 h. Potency, µM (series often up to 9.22 µM), hits mostly activators. actives 2.4% (n = 320,000); also: nearly all actives have a fitted effect of over 60% in size
#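 Luciferase expression driven by the NPC1 promoter was measured in stably transfected Huh7 cells after a 24 h compound incubation, using a luciferase reagent and a luminescence read.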
# FLuc modulator: qHTS profiling assay for firefly luciferase inhibitor/activator using purifed enzyme and Km concentrations of substrates (counterscreen for miR-21 project). purified FLuc, Km substrates, luminescence inhibition. Potency, µM (doses to about 57.5 µM), most hits filed as inhibitors. actives 6.9% (n = 360,000). AID 588342, 2011; also: nearly all actives have a fitted effect of over 55% in size
# Target sequence (P08659 whole entry, looked up): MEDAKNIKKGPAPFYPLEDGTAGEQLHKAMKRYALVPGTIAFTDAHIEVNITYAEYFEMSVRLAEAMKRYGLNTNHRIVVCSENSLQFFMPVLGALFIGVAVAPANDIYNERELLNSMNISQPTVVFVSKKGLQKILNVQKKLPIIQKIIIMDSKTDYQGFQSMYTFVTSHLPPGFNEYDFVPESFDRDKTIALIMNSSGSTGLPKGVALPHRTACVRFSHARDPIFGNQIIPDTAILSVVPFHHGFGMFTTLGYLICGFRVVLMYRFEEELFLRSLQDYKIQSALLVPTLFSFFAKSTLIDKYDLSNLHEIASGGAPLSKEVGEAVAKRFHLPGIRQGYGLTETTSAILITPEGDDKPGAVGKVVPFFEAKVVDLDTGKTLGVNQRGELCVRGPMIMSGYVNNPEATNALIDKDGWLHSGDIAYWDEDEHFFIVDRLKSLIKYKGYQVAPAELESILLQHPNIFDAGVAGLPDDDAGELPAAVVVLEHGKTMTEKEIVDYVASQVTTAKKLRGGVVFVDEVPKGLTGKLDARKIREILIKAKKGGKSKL
#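 Purified P. pyralis luciferase (10nM final) with 10uM D-luciferin and 10uM ATP (Km levels) in 50mM Tris acetate pH 7.5, 10mM Mg acetate, 0.01% Tween-20, 0.05% BSA; qHTS 6-point titration, ~60 µM downward; luminescence read.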
# Hits are given with their value; – = inactive; ? = inconclusive; · = no result given; [ ] = dose if it differs, or a comment. Calls follow the shape of the dose curve; as a rule, active = well fitted curve in the direction sought with a large enough effect; inconclusive = small, poorly fitted or top-dose-only effect, or another doubt; inactive = no such curve, though single readings can be large; an effect the other way counts as inactive or inconclusive.
SMILES,ELG1 genotoxic,Rab9 promoter act,KinaseGlo FLuc,SMN2 splice up,NPC1 promoter act,FLuc modulator
O=C(/C=C/c1ccccc1)N1CCCN(C(=O)/C=C/c2ccccc2)CC1,–,–,–,–,–,?
COc1ccc(-c2nc3ccccn3c2Cl)cc1,1.2µM,0.79µM,·,·,3.2µM,0.43µM
O=c1[nH]c(=S)[nH]c2c1CN(CCCN1CCOCC1)CN2,·,·,–[7.66 µM],–[9.22 µM],·,·
Cc1cc(C)n(C(C)CC(=O)Nc2ccc(C)c(N(C)C)c2)n1 (stereo not given),·,·,·,·,·,–
O=C(c1ccco1)N1CCN(S(=O)(=O)c2cccc(C(F)(F)F)c2)CC1,–,–,–,–,–,–
CCN(c1ccc(C)cc1C)S(=O)(=O)c1nnc(NC(=O)c2ccccc2OC)s1,·,·,·,·,·,–
O=C1OC(c2ccc(Br)cc2)=N/C1=C\N1CCCCC1,14.6µM,2.51µM,–,12.6µM,2.24µM,?
Cn1cccc1/C=C1\SC(=S)N(Nc2ccccc2)C1=O,–,–,·,·,–,?
CCCc1cc(C(=O)Nc2ccc(F)cc2F)no1,12µM,?,–,–,–,11µM
Nc1nc2c(ncn2C2CC(O)C(CO)O2)c(=O)[nH]1 (stereo not given),·,·,–,–,·,·
c1coc(CNc2nc(-c3cccs3)cs2)c1,–,?,–,?,?,24µM
O=C(CSCc1ccc(Cl)cc1)Nc1cc([N+](=O)[O-])ccc1O,–,–,–,–,–,–
CN(C)/C=N/c1c(C#N)cnn1-c1ccccc1,–,–,–,–,–,–
CCN(CC)c1ccc(C=Nc2ccccc2)c(O)c1,–,–,–,–,–,4.3µM
Cn1ccnc1SCC(=O)Nc1ccc(Oc2ccccc2)cc1,?,–,–,–,?,13µM
COC(=O)C1=C(C)N(Cc2ccc3c(c2)OCO3)C(=O)C1,–,–,–,–,–,–
CCCc1ccc(C(=O)CCC(=O)O)cc1,–,–,–,–,–,23.9µM
Cc1ccc(-n2ncc(C(=O)Nc3ccc4c(c3)OCO4)c2C2CCN(C(=O)OC(C)(C)C)CC2)c(C)c1,·,·,·,·,·,–
CC1=C(c2ccc(C(C)C)cc2)S(=O)(=O)N=C1N1CCN(c2ccccc2F)CC1,·,·,·,·,·,–
CCCCCc1ccc(-c2nnc(N)s2)cc1,?,?,–,·,–,21µM
Cc1cc(N2CCN(c3ccccc3F)CC2)nc2cc(O)ccc12,–,–,–,–,–,15µM
O=C(CSc1nnc(-c2ccc(O)cc2)o1)Nc1ccccc1,8.2µM,2.82µM,·,·,2.51µM,?
c1ccc(-c2nc(-c3cccs3)c(NC3CCCCC3)o2)cc1,·,·,–,–,·,·
C=CCOc1cccc(/C=C/c2nc3ccccc3c(=O)[nH]2)c1,9.2µM,3.55µM,·,·,?,1.51µM
CC(C)CCn1c(=O)c2sccc2n2c(CCCC(=O)Nc3ccc(F)c(Cl)c3)nnc12,·,·,·,·,·,–
SMILES,ELG1 genotoxic,Rab9 promoter act,KinaseGlo FLuc,SMN2 splice up,NPC1 promoter act,FLuc modulator
NC(C(=O)O)c1cc(O)cc(O)c1 (stereo not given),·,·,·,–,·,·
CCOC(=O)Cc1csc(NC(=O)c2ccc3ccccc3n2)n1,–,1µM,·,·,1.6µM,15µM
Cc1cccc(-c2nc(C#N)c(NCC3CCCO3)o2)c1 (stereo not given),?,2.5µM,·,·,2.8µM,12µM
CN(C)c1ccc(/C=N/OC(=O)Nc2ccccc2)cc1,?,0.447µM,·,·,0.708µM,1.07µM
COc1cc(C(=O)Nc2ccc(N(C)C)cc2)cc(OC)c1OC,?,–,·,·,–,3µM
CCc1ccc(OCc2nnc(SCC(=O)NC3CCCCC3)o2)cc1,–,–,·,·,–,11µM
CCOC(=O)N1CCN(C(=O)CCSc2ccccc2)CC1,9.2µM,2.8µM,–,?,?,17µM
Fc1ccccc1NC(=S)N1CCC(c2ccccc2)C1 (stereo not given),?,?,–,–,?,?
Cc1ccc(C(=O)O/N=C/c2c(C(F)(F)F)nn(C)c2Sc2ccc(Cl)cc2)cc1,–,–,–,–,–,?
S=C(Nc1ccccc1Cl)N1CCC(c2ccccc2)C1 (stereo not given),?,2.8µM,–,13µM,3.5µM,24µM
CCCOc1ccc(Oc2nc(NC)nc(N3CCOCC3)n2)nn1,·,·,·,–,·,–
Cc1cc(F)ccc1NC(=O)C1CCC(CNS(=O)(=O)c2ccc3c(c2)CCCC(=O)N3)CC1 (stereo not given),·,·,·,·,·,–
COc1ccc(/C=C/C(=O)OCC(=O)Nc2ccc(OC)c(S(=O)(=O)N3CCCCC3)c2)cc1,–,–,–,–,–,6µM
CCOC(=O)c1cccc(NC(=O)CCCn2c(C)c3cnn(-c4ccccc4)c(=O)c3c2C)c1,·,·,·,–,·,–
CCc1ccccc1N(C)C(=O)c1cc2c(=O)oc3ccccc3c2s1,·,·,·,–,·,–
O=C(c1ccccc1)c1ccc(-c2ccc(O)cc2)cc1,?,3.2µM,·,·,–,17µM
Cc1cc(C(=O)COC(=O)c2n[nH]c3ccccc23)c(C)n1CC1CCCO1 (stereo not given),?,0.32µM,?,–,0.35µM,?
COc1ccc(OC)c(/C=C/C(=O)Nc2cccc(S(=O)(=O)NC3=NCCCCC3)c2)c1,–,–,·,·,–,?
Cc1nc(C)c(-c2csc(Nc3ccc(C(=O)O)c(O)c3)n2)s1,–,–,·,·,–,12µM
O=C(NC1=NCCS1)c1csc2ccccc12,?,1.6µM,–,11µM,2.2µM,–[2.3 µM]
COc1ccc(-c2nc(-c3cccs3)c(-c3cccs3)[nH]2)cc1O,–,–,–,–,–,17µM
COc1cccc(C(=O)Oc2ccc(/C=N/Nc3ccc(C(=O)O)cc3)cc2OC)c1,?,?,·,·,0.45µM,24µM
CCc1cc(C(=O)Nc2ccc(OC)nc2)sc1C,–,–,·,·,–,21µM
CCOC(=O)c1c(C)[nH]c(C)c1S(=O)(=O)N1CCCC(C(=O)N2CCN(c3cc(C)ccc3C)CC2)C1 (stereo not given),·,·,·,·,·,–
CC(C)c1cc(N2CCOCC2)n2ncc(-c3ccccc3)c2n1,–,–,·,·,–,–
SMILES,ELG1 genotoxic,Rab9 promoter act,KinaseGlo FLuc,SMN2 splice up,NPC1 promoter act,FLuc modulator
CCCOc1ccc(C2Nc3cccc4cccc(c34)N2)cc1,–,–,·,·,–,11µM
CCOC(=O)c1oc2c(c1C)-c1nn(Cc3cccc(Cl)c3)cc1CC2,·,·,·,–,·,–
COc1ccc(-c2noc(C3CC(=O)N(c4ccc(C)c(F)c4)C3)n2)c(OC)c1 (stereo not given),·,·,·,·,·,–
COC(=O)c1ccccc1NC(=O)CSc1nnc(-c2ccc(C)cc2)o1,?,?,–,–,?,?
CCOc1ccc(-n2nc3ccc(NC(=O)c4cccc(F)c4)cc3n2)cc1,·,·,·,–,·,–
O=C(Nc1cccc(F)c1)N1CCCC2(CCN(C(=O)c3cnccn3)CC2)C1,·,·,–,–,·,·
O=C(Nc1ccc(NC(=O)c2cccs2)cc1)c1ccc(Cl)cc1,·,·,·,–,·,–
N/C(=N\OC(=O)Cc1cccs1)c1ccc(Cl)cc1,?,–,·,·,–,13.5µM
O=C(Nc1sc2c(c1C(=O)O)CCC2)c1ccccc1,–,?,–,10µM,–,15µM
CCC(=O)N1CCc2cc(Br)cc(S(=O)(=O)NCCc3ccccc3)c21,·,·,·,–,·,–
COc1cc(OC)c(-c2nc(-c3ccncc3)no2)cc1OC,–,–,·,·,–,–
CCCCOC(=O)c1ccc(NC(=O)c2ccc3c(c2)CCN3S(C)(=O)=O)cc1,·,·,·,–,·,–

# Assay outcomes (PubChem)
